MBD2 DNA inh: inhibitors of MBD2 binding to methylated DNA, primary screen, biochemical, TR-FRET, DNA-binding domain, human | MBD2 binding to methylated oligonucleotide | Methyl-CpG-binding domain protein 2 (Homo sapiens), Q9UBB5 | inhibition, % at 4.4 µM | AID 686964, 2013 | 370,000 tested, 0.31% active; in the data active means inhibition above about 13%
ABHD5-PLIN5 inh: ABHD5-PLIN5 interaction inhibitors, primary screen, cell lysate, split luciferase complementation, luminescence. Perilipin-5 (Homo sapiens) + 1-acylglycerol-3-phosphate O-acyltransferase ABHD5 (Homo …. Split G. princeps luciferase complementation, 4 h. inhibition, % at 4 µM. 360,000 tested, 0.78% active;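 active means inhibition above the mean inhibition across every tested compound plus 3 SD, cut at about 22% in these data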;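 further: 0% = DMSO only wells and the 100% control is not disclosed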
LEDGF integ inh: blockers of LEDGF/p75-dependent integrase strand transfer – biochemical, TR-FRET, high throughput, primary screen. HIV-1 integrase (with human LEDGF/p75). TR-FRET IN-LEDGF/p75 DNA integration, Eu/Cy5. inhibition, % at 3.7 µM. 370,000 tested, 0.64% active. AID 743269, 2014;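 active means inhibition above the screen-wide mean plus 3 SD, cut at about 13% in these data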;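 further: signal is the Cy5 over europium emission ratio at 671 and 618 nm; 0% = plate median of compound wells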
rCAG RNA binder: binders of r(CAG) RNA repeats, primary screen, biochemical, fluorescence; inhibition, % at 3 µM; 370,000 tested, 1.3% active; r(CAG) RNA repeat, TO-PRO-1 dye displacement fluorescence;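 active means inhibition above the plate cutoff, the mean of all test compounds on that plate plus 3 SD, cut at about 35% in these data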;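 further: 0% = DMSO alone and 100% = 100 µM mitoxantrone as full dye displacement; higher means more dye released from RNA so lower well fluorescence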
PRMT1 FP inh: PRMT1 methyltransferase inhibitors, primary screen, biochemical, fluorescence polarization | Protein arginine N-methyltransferase 1 (Homo sapiens), Q99873 | recombinant PRMT1, activity-based probe fluorescence polarization | inhibition, % at 2.79 µM | 370,000 tested, 1.3% active;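 active means inhibition above about 21% made by adding two undisclosed values, limit read from the data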
UHRF1 MBD2 ctr: UHRF1 methylated DNA binding inhibitors, primary screen, counter-screen for MBD2 inhibitor project, biochemical, TR-FRET, human UHRF1, single concentration. E3 ubiquitin-protein ligase UHRF1 (Homo sapiens), Q96T88. UHRF1 binding to methylated oligo. inhibition, % at 4.4 µM. 370,000 tested, 0.75% active. AID 687016, 2013; in the data active means inhibition above about 21%;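 further: UHRF1 SRA domain binding a hemimethylated CpG hairpin DNA probe; 0% = median of test compound wells and 100% = reference inhibitor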
ABHD5-PLIN5 conf: ABHD5-PLIN5 interaction inhibitors, confirmation, biochemical, luminescence. inhibition, % at 4 µM. shares compounds with ABHD5-PLIN5 inh. 2,200 tested, 67% active; in the data active means inhibition above about 23%;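 further: 0% = DMSO vehicle wells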
HNF4 counter: HNF4 dimerization inhibitors, counter-screen for ABHD5-PLIN5 interaction inhibitor project, biochemical, split-luciferase complementation, luminescence; shares compounds with ABHD5-PLIN5 inh; inhibition, % at 4 µM; 2,200 tested, 77% active; AID 651674, 2012;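 active means mean inhibition across replicate wells exceeding the computed hit threshold, cut at about 13% in these data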;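 further: light from luciferase halves that rejoin when HNF4 fusion proteins dimerize; 0% = DMSO only wells and the 100% control is not given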
Target sequence (P41235 whole entry, looked up, the tested form may be a part): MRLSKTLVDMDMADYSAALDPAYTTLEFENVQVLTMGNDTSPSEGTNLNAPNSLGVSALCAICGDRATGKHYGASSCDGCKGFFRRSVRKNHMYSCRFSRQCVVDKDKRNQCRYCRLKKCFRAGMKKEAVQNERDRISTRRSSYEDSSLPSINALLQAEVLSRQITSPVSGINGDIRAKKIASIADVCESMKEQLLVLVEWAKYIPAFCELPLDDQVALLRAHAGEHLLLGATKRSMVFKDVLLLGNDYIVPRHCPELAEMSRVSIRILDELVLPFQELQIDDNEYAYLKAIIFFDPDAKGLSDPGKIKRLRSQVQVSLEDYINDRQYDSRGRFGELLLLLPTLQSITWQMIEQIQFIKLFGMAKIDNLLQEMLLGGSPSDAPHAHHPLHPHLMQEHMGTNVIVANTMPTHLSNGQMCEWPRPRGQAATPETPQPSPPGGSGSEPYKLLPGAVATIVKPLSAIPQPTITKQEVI
An asterisk follows results filed as active; nt = no result given. Compounds with a hit are over-represented: about 4.1% of the library has one in this group of screens.

SMILES	MBD2 DNA inh	ABHD5-PLIN5 inh	LEDGF integ inh	rCAG RNA binder	PRMT1 FP inh	UHRF1 MBD2 ctr	ABHD5-PLIN5 conf	HNF4 counter
COc1ccc(-c2nc(CN3CCN(c4cc(C)nc(C)c4)CC3)c(C)o2)c2ccccc12	-1	25*	-5	8	2	3	12	1
CN(C)CCCN(C(=O)c1ccco1)c1nc2ccc(Br)cc2s1	-3	25*	3	3	-4	-4	17	7
Cc1ccc(-n2nc(-c3ccco3)cc2C(=O)O)c(C)c1	9	31*	5	22	20	25*	23*	27*
COc1cccc(N2CCN(CC(=O)NCc3c(F)cccc3F)CC2)c1	0	nt	1	-2	-5	-1	nt	nt
C[C@@H]1CN([C@@H](C)CO)C(=O)CCCn2cc(nn2)CO[C@H]1CN(C)C(=O)Nc1ccc(F)cc1	5	nt	-4	1	2	2	nt	nt
O=C1C2C3C=CC(C3)C2C(=O)N1/N=C/c1cn(Cc2ccccc2)c2ccccc12 (configuration not stated)	4	3	-1	0	1	-1	nt	nt
O=C(CCl)N1N=C(c2cccs2)CC1c1ccco1 (configuration not stated)	-4	21	4	0	5	-4	nt	nt
C=CCN1CC(COCc2ccccc2)OCCS1(=O)=O (configuration not stated)	-8	nt	0	1	3	1	nt	nt
CC(C)[C@H](NS(=O)(=O)c1ccccc1)C(=O)OCC(=O)N1N=C(c2ccc(Cl)cc2)CC1c1ccco1 (some centres not stated)	1	24*	-1	34	15	1	48*	56*
C=CCn1c(SCC(=O)NCCOC)nc2scc(-c3ccco3)c2c1=O	3	32*	6	14	47*	2	42*	82*
C=CCN1C(C(=O)OC)CN(Cc2cn(CCC3OCCO3)nn2)CCS1(=O)=O (configuration not stated)	10	nt	0	3	0	19	nt	nt
COc1ccc(CCN2C(=O)CSC2c2ccc(F)cc2)cc1 (configuration not stated)	7	-6	-1	-4	7	2	nt	nt
N#C/C(=N\Nc1ccc(S(=O)(=O)N2CCOCC2)cc1)C(N)=S	-12	5	-4	10	12	-5	nt	nt
O=C(NCc1ccco1)c1nn2c(C(F)(F)F)cc(-c3cccs3)nc2c1Br	-3	26*	1	7	13	-4	34*	62*
Cc1ccccc1NC(=O)CN1C(=O)CCSc2ccccc21	-3	nt	-2	1	-1	0	nt	nt
Cc1ccc2nc3cc([N+](=O)[O-])cc([N+](=O)[O-])c3cc2c1	-4	39*	2	2	2	0	89*	47*
COC(=O)N1CCc2c(sc(NC(=O)C3COc4ccccc4O3)c2C(N)=O)C1 (configuration not stated)	-3	40*	1	12	4	-1	1	8
O=C(CCCN1C(=O)S/C(=C/C=C/c2ccccc2)C1=O)Nc1ccc(C(=O)O)cc1	1	28*	-1	31	-1	2	17	12
CCOC(=O)N1CCN(C(=O)CSc2nnc(C3COc4ccccc4O3)o2)CC1 (configuration not stated)	1	-1	0	0	4	-3	nt	nt
O=C(OC12CCCN(C1)/C(=C/c1cccc(Cl)c1)C2)C1CCCCC1 (configuration not stated)	-3	nt	-1	3	0	-2	nt	nt
CC(O)CNCCCOc1ccc(Cl)cc1C(C)(C)C (configuration not stated)	-4	29*	1	2	1	1	11	6
